The text below walks through data of PubChem BioAssay (EPA / NIEHS).

SMILES strings stand for the structures. A structure can be active in one record and inactive in another. Activity calls are given as the source filed them. Rule for the calls: active = hit-call score of the fitted dose curve at least 0.9, where 1 is the maximum; inactive = score below 0.9.

Assay [1] can be described thus: ATG_NFI_CIS: Attagene CIS-FACTORIAL HepG2 Assay for human Nuclear Factor I (NFI) (AID 2282989). As to conditions: HepG2 cis-regulatory reporter, NFI response element transcription; actives raise or lower the signal. The method in brief:
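HepG2, transient MRTU, 24 h exposure; RNA→cDNA→PCR→FAM label→HpaI→CE fluorescence. Bidirectional fit, DMSO = baseline.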

Assay [2] concerns the target Myc proto-oncogene protein (Homo sapiens) (UniProt P01106). Briefly: ATG_Myc_CIS: Attagene CIS-FACTORIAL HepG2 Assay for human Myelocytomatosis (Myc) Proto-Oncogene Transcription Factor (AID 2282990). As to conditions: HepG2, Attagene cis-reporter transcription factor activity; actives raise or lower the signal. The gist of the method:
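Fluorescence intensity of reporter-specific cDNA fragments, separated by capillary electrophoresis, gives the signal. Transfected HepG2 cells carrying cis-promoter reporter constructs are incubated with compound for 24 h; DMSO serves as baseline.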

Assay [3] in a line: ATG_NF_kB_CIS: Attagene CIS-FACTORIAL HepG2 Assay for human Nuclear Factor Kappa B (NF-kB) (AID 2282991). Conditions: HepG2 Attagene cis-factorial NF-kB reporter mRNA; actives raise or lower the signal. The method in brief: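 Endpoint from a 52-component multiplexed HepG2 reporter panel: cis-regulated transcription units transiently transfected, 24 h dosing, reporter mRNA quantified by RT-PCR and capillary electrophoresis, scored as increase or decrease against DMSO.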

Assay [4] is described as follows: ATG_NRF2_ARE_CIS: Attagene CIS-FACTORIAL HepG2 Assay for human Nuclear Factor Erythroid 2 Related Factor 2 (NFR2) response to Antioxidant Response Elements (ARE) (AID 2282992).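 For AC50: reporter mRNA level measured by RT-PCR and capillary electrophoresis fluorescence.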 Conditions: HepG2 Attagene ARE/NRF2 reporter, transcription factor activity; actives raise or lower the signal. The gist of the method:
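Fluorescence intensity of reporter-specific cDNA fragments, separated by capillary electrophoresis, reflects mRNA induction in transfected HepG2 cells at 24 h. Activity is fitted bidirectionally, DMSO serving as baseline.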

Assay [5] in a line: ATG_Oct_MLP_CIS: Attagene CIS-FACTORIAL HepG2 Assay for human Octamer-Binding Transcription Factor (Oct) (AID 2282993). As to conditions: HepG2 Attagene cis-factorial Oct reporter, mRNA; actives raise or lower the signal. The gist of the method: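 Multiplexed cis-reporter assay in human liver HepG2 cells, 24 h incubation. Reporter RNA amplified and labelled, then resolved by capillary electrophoresis; DMSO serves as negative control and baseline.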

In assay [6] the target is Cellular tumor antigen p53 (Homo sapiens) (UniProt P04637). Description: ATG_p53_CIS: Attagene CIS-FACTORIAL HepG2 Assay for human p53 Transcription Factor (AID 2282994). Conditions: HepG2 p53 cis-element reporter, Attagene mRNA; actives raise or lower the signal. The method in brief:
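Transiently transfected HepG2 (multiple cis reporter transcription units); exposure 24 h; reporter RNA via RT-PCR, 6-FAM extension, 2 h HpaI digest at 37 C, CE detection; DMSO baseline.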

Assay [7] can be described thus: BSK_3C_TissueFactor: BioMAP Diversity Plus: 3C Assay for Tissue Factor Biomarker Activity (AID 2282997). As to conditions: BioMAP 3C HUVEC, tissue factor biomarker readout; actives raise or lower the signal. The gist of the method:
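Readout: Tissue Factor ELISA. Cells: human primary umbilical vein endothelium. Time: 24 h after dosing. Analysis: bidirectional fit, DMSO baseline.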

The nature of assay [8]: BSK_3C_uPAR: BioMAP Diversity Plus: 3C Assay for Urokinase-type plasminogen activator receptor (uPAR) Biomarker Activity (AID 2282998). As to conditions: BioMAP 3C HUVEC, uPAR biomarker ELISA; actives raise or lower the signal. The method in brief: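 Dose primary human umbilical vein endothelial cells, incubate 24 h, measure cell-surface uPAR by ELISA, then fit the signal in both directions against the DMSO negative control.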
For orientation: ELISA stands for enzyme-linked immunosorbent assay.

The nature of assay [9]: BSK_3C_VCAM1: BioMAP Diversity Plus: 3C Assay for Vascular cell adhesion molecule 1 (VCAM1) Biomarker Activity (AID 2282999). As to conditions: BioMAP 3C HUVEC, VCAM1 ELISA, cytokine-stimulated; actives raise or lower the signal. The method in brief:
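HUVEC primary cells, 24 h compound exposure; VCAM-1 by ELISA; gain/loss of signal fitted bidirectionally vs DMSO baseline.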

A short description of assay [10]: BSK_4H_Eotaxin3: BioMAP Diversity Plus: 4H Assay for Eotaxin 3 Biomarker Activity (AID 2283000).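 For outcome: CCL26 protein level quantified by ELISA in parallel with SRB cytotoxicity check.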 As to conditions: primary human endothelial cells (HUVEC); actives raise or lower the signal. The method in brief:
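HUVEC, 24 h post-dose, ELISA for Eotaxin-3/CCL26. Gain or loss of signal fitted bidirectionally vs DMSO baseline.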

Myc proto-oncogene protein (Homo sapiens), sequence (P01106 whole entry, looked up, the tested form may be a part): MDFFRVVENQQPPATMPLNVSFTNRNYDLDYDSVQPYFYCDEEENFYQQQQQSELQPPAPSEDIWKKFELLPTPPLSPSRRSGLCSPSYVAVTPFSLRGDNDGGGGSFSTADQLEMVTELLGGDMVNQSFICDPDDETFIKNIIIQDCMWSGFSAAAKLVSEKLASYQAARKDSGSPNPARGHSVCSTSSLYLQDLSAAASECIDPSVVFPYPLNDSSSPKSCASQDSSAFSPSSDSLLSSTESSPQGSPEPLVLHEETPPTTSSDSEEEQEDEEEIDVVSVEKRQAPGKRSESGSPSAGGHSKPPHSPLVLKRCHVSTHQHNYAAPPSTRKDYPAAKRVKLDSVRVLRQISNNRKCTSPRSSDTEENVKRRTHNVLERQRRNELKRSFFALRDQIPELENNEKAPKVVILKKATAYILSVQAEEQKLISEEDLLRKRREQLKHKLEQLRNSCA
Cellular tumor antigen p53 (Homo sapiens), sequence (P04637 whole entry, looked up): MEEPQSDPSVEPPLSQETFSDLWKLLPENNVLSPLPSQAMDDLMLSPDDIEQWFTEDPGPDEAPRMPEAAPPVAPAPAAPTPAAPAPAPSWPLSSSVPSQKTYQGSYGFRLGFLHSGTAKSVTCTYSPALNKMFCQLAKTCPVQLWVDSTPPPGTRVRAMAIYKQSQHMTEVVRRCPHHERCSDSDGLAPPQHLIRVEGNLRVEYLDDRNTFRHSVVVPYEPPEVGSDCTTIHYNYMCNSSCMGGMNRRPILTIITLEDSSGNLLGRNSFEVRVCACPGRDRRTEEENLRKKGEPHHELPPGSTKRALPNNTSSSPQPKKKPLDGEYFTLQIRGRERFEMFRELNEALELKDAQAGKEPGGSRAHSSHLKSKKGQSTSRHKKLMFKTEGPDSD

On to `C=C(C)C(=O)OCCC(F)(F)C(F)(F)C(F)(F)C(F)(F)C(F)(F)C(F)(F)F`, for which the result in [1], in assay [2], in [3], in assay [4], in [5] and in assay [6] was inactive. Moreover, the result in assay [7], in assay [8], in assay [9] and in assay [10] was inactive. Moreover, the AC50 in assay [10] was 20 µM (active).

Turning to `N#C[C@@H]1CC(F)(F)CN1C(=O)CNC1CC2CCC(C1)N2c1ncccn1` (stereo not given in full), the compound was classed as inactive in [1], in [2], in [3], in assay [4], in assay [5] and in assay [6]. Also, the result in [7], in [8], in [9] and in assay [10] was inactive.

Regarding `CC(=O)CC(C)(C)O`, the outcome in assay [1], in assay [2], in assay [3], in [4], in assay [5] and in [6] was inactive. Also, the result in [7], in assay [8], in assay [9] and in [10] was inactive.

Consider `CN1CCN(c2ccccc2/C=C2\SCCN(c3ccc(Cl)c(Cl)c3)C2=O)CC1`, for which the outcome in assay [1], in assay [2], in assay [3], in assay [5], in assay [6] and in assay [9] was inactive. Also, the outcome in [10] was inactive. The figures for the AC50 in [4], in assay [7] and in assay [8] were 3.7 µM (active), 6.4 µM (active) and 16.2 µM (active), respectively.

As for `CC[C@H](C)[C@@H](C(=O)O)n1sc2ccccc2c1=O`, the compound was classed as inactive in assay [1], in [2], in [5], in assay [6], in assay [7] and in assay [8]. Also, the outcome in assay [9] and in assay [10] was inactive. Moreover, the AC50 in assay [4] was 73.8 µM (active).

Take `O=C(O)c1ccccc1C(c1ccc(O)cc1)c1ccc(O)cc1`: the result in [1], in [2], in assay [3], in assay [4], in assay [5] and in assay [7] was inactive. Further, the result in assay [8], in [9] and in [10] was inactive.

`CCCCCCCCCCCCN1CCCC1=O`: the compound was classed as inactive in [1], in assay [2], in [3], in [4], in [5] and in assay [6]. The AC50 in assay [7] was 33.6 µM (active); in assay [8], 31.1 µM (active); in [9], 35.2 µM (active); in assay [10], 36.9 µM (active).

As for `NC(=O)N1C(=O)C(C(=O)c2cc(Cl)cs2)c2cc(F)c(Cl)cc21` (stereo not given), the call in assay [1], in assay [2], in assay [6] and in assay [9] was inactive. Besides, the AC50 in [4] was 6.05 µM (active); in assay [5], 11 µM (active); in assay [7], 5.53 µM (active); in [8] it was 14.7 µM (active); in assay [10], 14.9 µM (active).

With `CCc1nn(C2CCCCC2)c2cc(C3(C#N)CCC(C(=O)O)CC3)ccc12` (stereo not given), the outcome in [1], in [2], in assay [4], in assay [5], in assay [6] and in [7] was inactive. The AC50 in [3] is 24.9 µM (active); in assay [8], 7.5 µM (active); in assay [9], 4 µM (active); in [10], 16.5 µM (active).

As for `CCCCC(CC)COC(=O)CCCCC(=O)OCc1ccccc1` (stereo not given), the outcome in assay [1], in assay [2], in assay [4], in assay [5], in [6] and in [7] was inactive. Also, the result in assay [8], in [9] and in assay [10] was inactive.

As for `Nc1cccc2c(N)cccc12`, the call in assay [1], in [2], in [3], in [5], in assay [6] and in assay [7] was inactive. Moreover, the outcome in assay [8], in [9] and in assay [10] was inactive. The AC50 in assay [4] is 46.6 µM (active).

`CCCCOCCO`: the result in assay [1], in [2], in [3], in assay [4], in assay [5] and in assay [6] was inactive. Besides, the result in assay [7], in assay [8], in assay [9] and in assay [10] was inactive.

Consider `c1ccc2c(c1)Cc1ccccc1-2`, for which the compound was called inactive in assay [1], in assay [2], in [3], in assay [4], in assay [5] and in assay [6]. Moreover, the outcome in assay [8], in assay [9] and in [10] was inactive. The AC50 in assay [7] is 4.37 µM (active).

Regarding `OC1CCCCC1`, the result in assay [1], in [2], in [4], in assay [5], in assay [6] and in assay [7] was inactive. Moreover, the outcome in assay [8], in [9] and in assay [10] was inactive.

Take `c1ccc2c(c1)ccc1ccccc12`: the call in assay [1], in assay [2], in assay [3], in [4], in [5] and in [6] was inactive. In addition, the result in assay [8], in assay [9] and in [10] was inactive. Further, the AC50 in [7] was 3.97 µM (active).

Turning to `CCOC(=O)CC(O)(CC(=O)OCC)C(=O)OCC`, the outcome in assay [1], in assay [2], in assay [3], in assay [4], in assay [5] and in assay [6] was inactive. Also, the result in assay [7], in assay [8], in [9] and in assay [10] was inactive.

For `Cc1oc(-c2ccccc2)nc1CCOc1ccc(C[C@H](Nc2ccccc2C(=O)c2ccccc2)C(=O)O)cc1`, the result in [1], in assay [3], in assay [4] and in [6] was inactive. Moreover, the AC50 in [2] was 18 µM (active); in [5], 18.2 µM (active); in assay [7], 36.7 µM (active); in [8], 14.6 µM (active); in assay [9], 33.1 µM (active); in assay [10] it was 36.2 µM (active).

Consider `CCCCCCC(=O)O`, for which the compound was classed as inactive in assay [1], in [2], in [4], in assay [5], in assay [6] and in assay [7]. The result in [8], in assay [9] and in [10] was inactive.

The term AC50 denotes the concentration at which the activity in the assay is half-maximal.
